Measurements: PubChem BioAssay AID504904 (The Scripps Research Institute Molecular Screening Center, 2011)
The list shows a part of the results. Calls of active or inactive are those of the source. Cut-off read from the data, not from the text of the source: active = activation above about 18%; inactive = the rest.

Molecular target: Mu-type opioid receptor (Homo sapiens) + Delta-type opioid receptor (Homo sapiens) (UniProt P35372+P41143)
Experiment: OPRM1-OPRD1 heterodimer formation agonism – cell-based, luminescence, confirmation (AID 504904);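 note: 0% = vehicle-treated cells and 100% = reference agonist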
Settings: cells, MOR-DOR heterodimerization, luminescence complementation; at 9.3 µM; stronger effect = higher value

Chain of Mu-type opioid receptor (Homo sapiens) + Delta-type opioid receptor (Homo sapiens) (P35372 whole entry, looked up): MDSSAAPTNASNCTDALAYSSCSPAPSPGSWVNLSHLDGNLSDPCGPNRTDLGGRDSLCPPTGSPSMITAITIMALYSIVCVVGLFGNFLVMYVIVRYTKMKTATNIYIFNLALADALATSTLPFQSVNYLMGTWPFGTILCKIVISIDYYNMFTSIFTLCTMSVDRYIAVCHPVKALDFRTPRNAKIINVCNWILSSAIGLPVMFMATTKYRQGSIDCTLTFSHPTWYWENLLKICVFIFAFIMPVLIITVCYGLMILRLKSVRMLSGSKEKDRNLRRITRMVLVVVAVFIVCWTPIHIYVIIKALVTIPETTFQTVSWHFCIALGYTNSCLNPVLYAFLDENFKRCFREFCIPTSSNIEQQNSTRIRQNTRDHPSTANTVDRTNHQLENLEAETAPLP
Chain of Mu-type opioid receptor (Homo sapiens) + Delta-type opioid receptor (Homo sapiens) (P41143 whole entry, looked up): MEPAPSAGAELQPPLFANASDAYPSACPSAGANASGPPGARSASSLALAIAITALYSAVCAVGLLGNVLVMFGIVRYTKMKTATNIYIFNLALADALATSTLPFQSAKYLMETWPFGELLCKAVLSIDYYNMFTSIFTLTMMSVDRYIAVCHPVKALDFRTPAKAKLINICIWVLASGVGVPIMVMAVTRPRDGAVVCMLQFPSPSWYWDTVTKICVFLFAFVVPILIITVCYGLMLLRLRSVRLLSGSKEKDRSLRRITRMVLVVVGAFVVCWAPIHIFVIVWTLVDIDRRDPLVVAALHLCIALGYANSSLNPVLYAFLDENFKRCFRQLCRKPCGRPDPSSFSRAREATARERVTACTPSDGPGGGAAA

activation, active:
CCc1ccc(C(CNc2nc(C(F)(F)F)nc3ccccc23)N(C)C)cc1 (stereo unspecified) 42.4%
CCOC(=O)c1c(C)[nH]c2c1-c1ccccc1C(=O)C2=O 18.7%
Cc1ccc(OCC(=O)Nc2ccc(NC(=O)c3cccs3)cc2)c(C)c1 421%
CN(C)C(CNC(=O)Cc1ccc([N+](=O)[O-])cc1)c1ccccc1 (stereo unspecified) 164%
COc1cc(C(=O)OC(C)C(=O)NCC2CCCCC2)cc(NC(=O)c2ccco2)c1OC (stereo unspecified) 213%
CCCC(=O)NC(C)C(c1cccs1)N1CCN(c2ccccc2)CC1 (stereo unspecified) 36.7%

activation, inactive:
COC(=O)c1ccc(C23CC4(C2)[C@H](CN(Cc2cccnc2)[C@@H]4c2ccccc2)C3c2ccc(Cl)nc2)cc1 (stereo partly specified) 17.2%
COc1cc(/C=N/NC(=O)Nc2ccccc2)ccc1OCCOc1ccccc1C 17.1%
COc1ccccc1C(CNC(=O)c1ccc(C)c(S(=O)(=O)N2CCCCC2)c1)N(C)C (stereo unspecified) 3.98%
CCC(C(=O)OCC(=O)Nc1ccc(C(=O)Nc2ccc(OC)cc2)cc1)c1ccccc1 (stereo unspecified) 4.73%
CC(c1cccnc1)N(CCN(C)C)C(=O)Nc1ccc(Cl)c(Cl)c1 (stereo unspecified) -0.05%
N#CC(C(=O)c1ccc(S(=O)(=O)N2CCCCCC2)cc1)c1nc2ccccc2[nH]1 (stereo unspecified) 6.41%
CN1CCN(c2ccc([N+](=O)[O-])c(Sc3nc4ccccc4[nH]3)c2)CC1 1.22%
C=C(C)COc1ccc(-c2n[nH]c(C)c2-c2ccccc2)c(O)c1 13.3%
N#C/C(=C(/O)COC(=O)COc1ccc(Cl)cc1)c1nc2ccccc2[nH]1 13.4%
COc1ccc(-n2nnnc2-c2nc3ccccc3s2)cc1 3.47%
O=C(Nc1ccc(OC(F)(F)F)cc1)c1ccc2c(c1)no[n+]2[O-] 13.3%
CN(C)C(CNC(=O)c1ccc(S(=O)(=O)NCc2ccco2)cc1)c1ccccc1 (stereo unspecified) 16.7%
Cc1ccc(CNC(=O)CC(NC(=O)c2ccccc2)c2ccccc2)cc1 (stereo unspecified) -2.24%
CN(C)CCCN(C(=O)c1ccc(S(=O)(=O)N2CCCc3ccccc32)cc1)c1nc2ccc(F)cc2s1 8.38%
O=C(NCc1cn2ccsc2n1)Nc1ccc(Cl)cc1 7.03%
